Assay results published in PubChem BioAssay.
Activity calls are given as the source filed them.

Columns and labels:
[1] = binders of probe aFSTL3 on microarray, primary screen, stem cell growth factor project, biochemical, small-molecule microarray, fluorescence 635/667 (AID 1064); details: higher = more signal;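 note: measures binding of the biotinylated anti-FSTL3 antibody to printed compounds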
[2] = binders from COS7 lysate, DM2A8 probe, primary screen, torsin A project, cell lysate, small-molecule microarray, fluorescence 635/667 (AID 1065); details: higher = more signal, COS7 lysate expressing mutant human TOR1A
[3] = binders of probe aFGF2 on microarray, primary screen, stem cell growth factor project, biochemical, small-molecule microarray, fluorescence 635/667 (AID 1067); details: higher = more signal;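 note: measures binding of biotinylated aFGF2 protein to printed compounds on slides; z-score merges feature fluorescence and signal-to-noise across triplicate slides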
[4] = binders of probe aFGF10 on microarray, primary screen, stem cell growth factor project, biochemical, small-molecule microarray, fluorescence 635/667 (AID 1071); details: higher = more signal;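 note: score merges 667 nm spot intensity and signal to noise from triplicate slides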
[5] = molecular target: Neurogenic locus notch homolog protein 2 (Homo sapiens) (UniProt Q04721); experiment: Notch2 binders on small-molecule microarrays, primary screen, biochemical, small-molecule microarray, 635 nm fluorescence, stem cell growth factors (AID 1073); details: Notch2 binding, higher = more signal
[6] = molecular target: Pro-neuregulin-1, membrane-bound isoform (Homo sapiens) (UniProt Q02297); experiment: NRG1 binders on small-molecule microarrays, primary screen, psychiatric disease protein project, biochemical, small-molecule microarray, fluorescence 635/667 (AID 1075); details: NRG1 binding, 635 nm fluorescence, higher = more signal;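 note: score combines 667 nm spot fluorescence with signal to noise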
[7] = tested on: Neuregulin-1 EGF-like domain; experiment: binders of neuregulin-1 EGF-like domain, primary screen, biochemical, small-molecule microarray, 635 nm fluorescence (AID 1081); details: small-molecule microarray binding, higher = more signal;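 note: binding of the protein to compounds printed on small-molecule microarray slides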
[8] = FRG1 promoter luciferase signal modulators, primary screen, FRG1 inhibition for FSHD, cell-based, C2C12 myotubes, firefly/Renilla luciferase, luminescence (AID 1084); details: higher = more signal, called active from +8 up or from −8 down
[9] = binders of probe aFST on microarray, primary screen, stem cell growth factor project, biochemical, small-molecule microarray, fluorescence 635/667 (AID 1086); details: higher = more signal;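 note: score merges 667 nm fluorescence with signal-to-noise of each printed compound spot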
[10] = binders of probe aHhip on microarray, primary screen, stem cell growth factor project, biochemical, small-molecule microarray, fluorescence 635/667 (AID 1087); details: higher = more signal;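 note: score merges spot fluorescence at 667nm with spot signal to noise ratio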
[11] = tested on: PRMT1 (protein arginine N-methyltransferase 1); experiment: PRMT1 binders on small-molecule microarrays, primary screen, biochemical, small-molecule microarray, 635 nm fluorescence (AID 1088); details: small-molecule microarray binding, higher = more signal;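 note: binding of Prmt1 protein to compounds spotted on small-molecule microarray slides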
[12] = yeast growth modulation, basal conditions, primary screen, YJM789 clinical isolate, OD600, 24 h (AID 1089);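 note: growth of clinical yeast isolate S. cerevisiae YJM 789 seeded 1000 cells per well; test concentration not given here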; details: S. cerevisiae YJM789 growth, higher = more signal, called active from +8 up or from −8 down
[13] = fission yeast growth modulation, primary screen, strain 972, OD600, 24 h, no modulator (AID 1090);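 note: basal condition with compound alone and no growth modifier present; test concentration not given here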; details: S. pombe 972 growth, higher = more signal, called active from +8 up or from −8 down
[14] = S. cerevisiae growth modulation with rapamycin, primary screen, strain BY4716, OD600, 96 h (AID 1091); details: higher = more signal, called active from +8 up or from −8 down; note: test concentration not given here
[15] = molecular target: Torsin-1A-interacting protein 2 (Homo sapiens) (UniProt Q8NFQ8); experiment: LULL1 binders on small-molecule microarray, primary screen, cell lysate, human LULL1 lysate, 635/667 nm fluorescence (AID 1092); details: hLULL1 lysate binding, 635 nm fluorescence, higher = more signal;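 note: probe is lysate of COS7 cells overexpressing human LULL1; score merges per-feature 667 nm fluorescence with signal-to-noise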
[16] = E. coli growth modulation, two-sided OD650, primary screen, E. coli filamentation project, strain DRC41, 24 h (AID 1093); details: OD650, 24 h, higher = more signal, called active from +8 up or from −8 down;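 note: MC1000 strain lacking acrAB efflux and sulA so SOS filamentation is blocked; test concentration not given here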
[17] = small-molecule microarray binders of probe aLefty2, primary screen, biochemical, biotinylated probe, 635/667 nm fluorescence (AID 1094); details: higher = more signal;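 note: score merges spot fluorescence near 667 nm with spot signal-to-noise ratio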
[18] = tested on: Noggin (protein binding on small-molecule microarray); experiment: Noggin binders on small-molecule microarray, primary screen, biochemical, 635/667 nm fluorescence (AID 1095); details: 635 nm fluorescence, higher = more signal;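 note: score merges 667 nm feature fluorescence with signal to noise over triplicate slides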
[19] = molecular target: Neurogenic locus notch homolog protein 3 (Homo sapiens) (UniProt Q9UM47); experiment: NOTCH3 binders on small-molecule microarray, primary screen, biochemical, 635/667 nm fluorescence (AID 1096); details: NOTCH3 binding, 635 nm fluorescence, higher = more signal
[20] = small-molecule microarray binders of probe aEGFR, primary screen, biochemical, biotinylated probe, 635/667 nm fluorescence (AID 1097); details: higher = more signal;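 note: probe is a biotinylated anti-EGFR antibody binding compounds printed on slides; score combines fluorescence near 667 nm and signal to noise of each spot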

Neurogenic locus notch homolog protein 2 (Homo sapiens), sequence (Q04721 whole entry, looked up, canonical isoform): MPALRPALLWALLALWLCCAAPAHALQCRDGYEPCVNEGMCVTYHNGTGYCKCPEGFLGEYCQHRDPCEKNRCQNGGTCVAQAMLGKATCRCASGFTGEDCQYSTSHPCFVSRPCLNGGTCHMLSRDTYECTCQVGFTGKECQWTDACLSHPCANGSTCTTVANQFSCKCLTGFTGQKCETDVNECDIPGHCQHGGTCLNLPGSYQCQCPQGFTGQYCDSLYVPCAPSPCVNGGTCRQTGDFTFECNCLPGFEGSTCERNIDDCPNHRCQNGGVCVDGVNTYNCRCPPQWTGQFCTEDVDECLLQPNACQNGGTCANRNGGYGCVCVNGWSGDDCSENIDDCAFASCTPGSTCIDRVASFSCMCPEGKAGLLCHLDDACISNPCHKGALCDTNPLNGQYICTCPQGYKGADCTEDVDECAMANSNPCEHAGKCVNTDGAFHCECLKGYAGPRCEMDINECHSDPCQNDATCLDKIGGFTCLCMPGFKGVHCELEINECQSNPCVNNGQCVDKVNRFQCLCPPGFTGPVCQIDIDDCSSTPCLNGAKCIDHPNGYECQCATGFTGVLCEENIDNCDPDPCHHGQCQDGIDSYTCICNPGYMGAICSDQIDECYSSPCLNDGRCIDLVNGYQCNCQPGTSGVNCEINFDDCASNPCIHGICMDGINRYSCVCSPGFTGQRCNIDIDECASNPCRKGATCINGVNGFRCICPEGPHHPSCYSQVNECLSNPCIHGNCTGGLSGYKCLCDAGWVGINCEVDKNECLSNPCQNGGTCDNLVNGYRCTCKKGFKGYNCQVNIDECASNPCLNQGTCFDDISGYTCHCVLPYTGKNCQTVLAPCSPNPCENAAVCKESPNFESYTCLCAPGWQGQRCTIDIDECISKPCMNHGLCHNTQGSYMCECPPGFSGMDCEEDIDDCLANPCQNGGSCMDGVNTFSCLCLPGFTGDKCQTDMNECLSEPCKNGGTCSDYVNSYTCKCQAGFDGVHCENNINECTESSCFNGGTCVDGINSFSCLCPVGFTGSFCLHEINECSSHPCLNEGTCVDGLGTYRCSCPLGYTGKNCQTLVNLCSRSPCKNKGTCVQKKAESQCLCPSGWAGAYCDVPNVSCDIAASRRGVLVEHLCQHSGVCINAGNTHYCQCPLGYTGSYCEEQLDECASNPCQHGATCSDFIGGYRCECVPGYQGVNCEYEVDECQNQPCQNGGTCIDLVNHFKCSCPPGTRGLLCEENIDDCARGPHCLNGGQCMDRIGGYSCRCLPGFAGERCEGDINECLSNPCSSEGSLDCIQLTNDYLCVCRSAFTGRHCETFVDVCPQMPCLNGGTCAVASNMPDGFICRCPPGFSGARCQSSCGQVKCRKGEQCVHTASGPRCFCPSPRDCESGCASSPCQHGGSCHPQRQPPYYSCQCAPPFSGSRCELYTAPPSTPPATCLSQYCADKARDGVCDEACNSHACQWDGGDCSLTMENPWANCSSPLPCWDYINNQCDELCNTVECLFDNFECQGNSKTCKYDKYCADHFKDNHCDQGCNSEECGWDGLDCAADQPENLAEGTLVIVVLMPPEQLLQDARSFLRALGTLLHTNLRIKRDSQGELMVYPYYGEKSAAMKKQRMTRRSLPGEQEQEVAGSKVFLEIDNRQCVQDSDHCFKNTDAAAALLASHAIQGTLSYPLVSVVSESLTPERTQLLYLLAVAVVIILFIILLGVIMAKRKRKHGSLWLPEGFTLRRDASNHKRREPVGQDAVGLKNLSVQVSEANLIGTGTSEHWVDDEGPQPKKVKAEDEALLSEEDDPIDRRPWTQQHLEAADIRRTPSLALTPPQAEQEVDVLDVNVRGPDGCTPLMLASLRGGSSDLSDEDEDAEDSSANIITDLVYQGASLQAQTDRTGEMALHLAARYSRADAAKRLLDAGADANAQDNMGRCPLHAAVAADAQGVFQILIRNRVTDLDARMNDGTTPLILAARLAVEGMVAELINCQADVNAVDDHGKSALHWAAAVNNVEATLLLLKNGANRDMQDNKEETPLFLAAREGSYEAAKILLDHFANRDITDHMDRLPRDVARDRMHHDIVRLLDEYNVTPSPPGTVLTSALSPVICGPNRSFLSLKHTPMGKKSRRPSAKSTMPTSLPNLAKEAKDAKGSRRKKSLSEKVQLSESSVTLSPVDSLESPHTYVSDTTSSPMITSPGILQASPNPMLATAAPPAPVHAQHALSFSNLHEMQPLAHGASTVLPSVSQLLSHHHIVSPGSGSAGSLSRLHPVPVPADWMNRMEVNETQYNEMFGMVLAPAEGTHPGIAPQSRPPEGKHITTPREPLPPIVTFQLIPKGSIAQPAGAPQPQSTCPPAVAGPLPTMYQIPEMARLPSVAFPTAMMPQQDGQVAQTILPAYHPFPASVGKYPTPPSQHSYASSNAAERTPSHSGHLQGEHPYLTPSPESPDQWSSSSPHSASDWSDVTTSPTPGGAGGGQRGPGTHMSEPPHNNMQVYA
Neurogenic locus notch homolog protein 3 (Homo sapiens), sequence (Q9UM47 whole entry, looked up): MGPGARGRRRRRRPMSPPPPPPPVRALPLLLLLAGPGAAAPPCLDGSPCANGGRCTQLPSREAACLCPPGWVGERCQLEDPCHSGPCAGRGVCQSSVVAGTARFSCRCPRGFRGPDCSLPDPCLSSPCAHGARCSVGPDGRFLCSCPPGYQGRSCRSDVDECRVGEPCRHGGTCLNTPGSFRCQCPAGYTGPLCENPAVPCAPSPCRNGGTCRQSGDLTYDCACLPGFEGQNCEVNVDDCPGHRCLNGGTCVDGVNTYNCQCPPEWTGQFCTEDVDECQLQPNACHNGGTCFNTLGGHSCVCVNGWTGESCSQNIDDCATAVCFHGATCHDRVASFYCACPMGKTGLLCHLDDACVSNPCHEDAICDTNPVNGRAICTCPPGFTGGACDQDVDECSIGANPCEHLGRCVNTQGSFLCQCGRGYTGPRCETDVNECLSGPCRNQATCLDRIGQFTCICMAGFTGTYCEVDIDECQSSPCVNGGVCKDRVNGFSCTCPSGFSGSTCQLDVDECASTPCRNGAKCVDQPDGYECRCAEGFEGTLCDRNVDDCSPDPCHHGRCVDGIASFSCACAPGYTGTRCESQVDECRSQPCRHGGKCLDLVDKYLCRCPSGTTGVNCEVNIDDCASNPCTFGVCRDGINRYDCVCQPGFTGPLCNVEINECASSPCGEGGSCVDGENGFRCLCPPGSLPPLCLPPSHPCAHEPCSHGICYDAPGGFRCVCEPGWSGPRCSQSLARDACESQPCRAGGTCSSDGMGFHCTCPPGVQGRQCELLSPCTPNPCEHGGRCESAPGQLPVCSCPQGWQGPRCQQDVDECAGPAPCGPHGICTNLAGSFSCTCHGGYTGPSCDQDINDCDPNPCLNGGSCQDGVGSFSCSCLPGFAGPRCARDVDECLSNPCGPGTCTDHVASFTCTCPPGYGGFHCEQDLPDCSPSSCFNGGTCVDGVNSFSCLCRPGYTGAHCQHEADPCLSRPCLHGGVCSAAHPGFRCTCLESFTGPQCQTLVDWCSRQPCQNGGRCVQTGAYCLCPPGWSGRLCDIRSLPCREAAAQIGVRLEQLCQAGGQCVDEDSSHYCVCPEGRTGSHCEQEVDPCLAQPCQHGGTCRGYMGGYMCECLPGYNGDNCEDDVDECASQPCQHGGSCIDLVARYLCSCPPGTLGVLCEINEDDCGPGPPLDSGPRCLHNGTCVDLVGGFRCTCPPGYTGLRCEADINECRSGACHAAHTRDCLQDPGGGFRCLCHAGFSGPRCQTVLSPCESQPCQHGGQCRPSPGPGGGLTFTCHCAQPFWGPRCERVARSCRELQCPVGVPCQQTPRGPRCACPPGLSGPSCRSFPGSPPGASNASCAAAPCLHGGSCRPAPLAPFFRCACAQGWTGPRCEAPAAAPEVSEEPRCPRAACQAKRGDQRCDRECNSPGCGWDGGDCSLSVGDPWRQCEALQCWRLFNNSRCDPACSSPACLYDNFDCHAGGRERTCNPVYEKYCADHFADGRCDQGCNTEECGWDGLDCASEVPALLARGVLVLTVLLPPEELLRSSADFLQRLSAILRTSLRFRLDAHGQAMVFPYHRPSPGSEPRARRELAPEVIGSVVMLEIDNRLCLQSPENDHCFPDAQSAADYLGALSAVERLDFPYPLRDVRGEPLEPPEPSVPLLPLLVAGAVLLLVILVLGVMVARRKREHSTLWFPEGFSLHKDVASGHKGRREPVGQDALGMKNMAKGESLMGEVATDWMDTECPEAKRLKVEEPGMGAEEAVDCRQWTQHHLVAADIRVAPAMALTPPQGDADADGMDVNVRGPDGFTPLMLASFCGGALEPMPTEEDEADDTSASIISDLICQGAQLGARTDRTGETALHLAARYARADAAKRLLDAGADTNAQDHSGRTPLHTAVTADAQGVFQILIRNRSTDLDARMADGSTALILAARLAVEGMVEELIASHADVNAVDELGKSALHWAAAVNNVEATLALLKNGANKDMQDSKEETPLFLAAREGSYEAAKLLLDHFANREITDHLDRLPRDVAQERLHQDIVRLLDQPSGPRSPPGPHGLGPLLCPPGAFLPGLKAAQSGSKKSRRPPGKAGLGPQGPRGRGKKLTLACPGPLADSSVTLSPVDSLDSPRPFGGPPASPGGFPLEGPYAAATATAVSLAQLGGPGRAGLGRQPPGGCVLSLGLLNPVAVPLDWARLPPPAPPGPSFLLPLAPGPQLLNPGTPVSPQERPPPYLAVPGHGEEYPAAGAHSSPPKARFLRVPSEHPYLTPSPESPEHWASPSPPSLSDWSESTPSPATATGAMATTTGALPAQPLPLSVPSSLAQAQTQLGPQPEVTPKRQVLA

| Structure (SMILES) | composite z-score [1] | composite z-score [2] | composite z-score [3] | composite z-score [4] | composite z-score [5] | composite z-score [6] | composite z-score [7] | z-score [8] | composite z-score [9] | composite z-score [10] | composite z-score [11] | z-score [12] | z-score [13] | z-score [14] | composite z-score [15] | z-score [16] | composite z-score [17] | composite z-score [18] | composite z-score [19] | composite z-score [20] |
| --- | --- | --- | --- | --- | --- | --- | --- | --- | --- | --- | --- | --- | --- | --- | --- | --- | --- | --- | --- | --- |
| CN(C)C(=O)[C@]1(CCS(=O)(=O)c2ccccc2)N=C(c2ccc(OCCCO)cc2)O[C@@H]1c1ccccc1N=[N+]=[N-] | 0.169 | 1.13 | 0.15 | 1.16 | 1.59 | 1.27 | 1.4 | 2.79 (inactive) | 1.84 | 0.155 | 1.53 | 0.154 (inactive) | -0.327 (inactive) | 1.69 (inactive) | 3.78 | 0.0837 (inactive) | 0.429 | 1.42 | 1.05 | 0.204 |
| COCCCNC(=O)[C@]1(CCS(=O)(=O)c2ccccc2)N=C(c2ccc(OCCCO)cc2)O[C@@H]1c1ccccc1CN=[N+]=[N-] | 0.688 | 1.32 | 0.418 | 0.948 | 1.63 | 1.79 | 1.14 | 0.174 (inactive) | 1.44 | -0.0518 | 1.55 | 1.52 (inactive) | 0.971 (inactive) | 2.59 (inactive) | 3.47 | 0.773 (inactive) | 0.417 | 0.896 | 1.02 | 0.455 |
| COC(=O)C(CC#Cc1ccc2c(c1)[C@]1(C(=O)N2)[C@H](C(=O)N2CCN(c3ncccn3)CC2)[C@H]2C(=O)O[C@H](c3ccccc3)[C@H](c3ccccc3)N2[C@@H]1c1ccc(OCCO)cc1)C(=O)OC | -0.448 | 1.21 | -0.0768 | 0.554 | 1.16 | 1.67 | 1.26 | 1.97 (inactive) | 0.38 | -0.0296 | 1.53 | 3.19 (inactive) | 2.13 (inactive) | 5.67 (inactive) | 2.76 | 0.54 (inactive) | 0.0008 | 1.3 | 1.02 | -0.0177 |
| COc1ccc(CCNC(=O)[C@@]2(Sc3ccc(C)cc3)CC(=O)N(C3Cc4ccccc4C3)[C@@H]2c2ccc(CO)cc2)cc1 | 0.183 | 0.737 | 0.153 | -0.0334 | 1.43 | 0.591 | 1.29 | -3.33 (inactive) | 0.384 | 0.866 | 1.54 | 0.593 (inactive) | -0.468 (inactive) | 0.707 (inactive) | 1.88 | -1.79 (inactive) | 0.0511 | 2.07 | 1.02 | 0.0707 |
| C[C@H]1NC(=O)[C@@]23C(=O)N[C@@H](Cc4ccccc4)C2[C@H](C)[C@@]2(C)O[C@H]2C3/C=C/C/C=C\CNC(=O)[C@H](Cc2ccccc2)NC1=O (stereo not given in full) | -0.536 | 0.0198 | -0.206 | 0.533 | -0.158 | 1.4 | 1.11 | 1.8 (inactive) | -0.107 | -0.137 | 0.44 | 0.907 (inactive) | -0.236 (inactive) | 0.952 (inactive) | 0.834 | -0.225 (inactive) | -0.213 | 1.22 | 0.967 | -0.096 |
| COC(=O)[C@@]1(Cc2ccc(F)cc2)[C@H]2c3cc(C(=O)N4CCCC4)n(CCN4CNCC4=O)c3C[C@H]2CN1C(=O)c1ccccc1 | 0.144 | 1.56 | 0.0732 | 0.132 | 1.26 | 1.07 | 1.35 | 4.7 (inactive) | 1.26 | 0.178 | 1.2 | 0.614 (inactive) | -0.198 (inactive) | 0.316 (inactive) | 3.97 | -0.151 (inactive) | 0.459 | 0.46 | 0.842 | 0.118 |
| C=CCC(OC(C)=O)[C@@H]1[C@@H](N(Cc2cccc3ccccc23)C(=O)c2cccc3ccccc23)c2cc(OCCCO)ccc2N1C(=O)c1ccc(-c2ccccc2)cc1 (stereo not given in full) | -0.0699 | 0.103 | -0.105 | 0.0552 | -0.603 | 0.523 | -0.825 | -1.66 (inactive) | 0.234 | 0.607 | 0.159 | -0.551 (inactive) | 0.169 (inactive) | -0.725 (inactive) | 0.465 | -0.61 (inactive) | -0.027 | 0.163 | -0.287 | -0.0104 |
| CCCCC=C[C@@H](NC(=O)c1ccc(-c2ccccc2)cc1)c1ccccc1 | -0.0095 | -0.0424 | -0.021 | 0.457 | 1.44 | 1.55 | 0.739 | 0.61 (inactive) | 0.517 | 0.21 | 0.246 | 0.603 (inactive) | -1.45 (inactive) | -0.713 (inactive) | 2.44 | -0.444 (inactive) | 0.179 | -0.323 | 0.496 | -0.094 |
| CCOC(=O)C1=CC[C@@H](c2ccc(OCc3ccccc3)c(OC)c2)N(S(=O)(=O)c2ccc(C)cc2)[C@H]1c1ccc(SC)cc1 | 0.152 | 0.718 | 0.162 | 1.02 | 1.54 | 0.876 | 1.11 | -0.895 (inactive) | 1.67 | 0.245 | 1.1 | -0.448 (inactive) | 0.236 (inactive) | 1.94 (inactive) | 3.21 | -0.628 (inactive) | 0.347 | 0.257 | 1.12 | 0.206 |
| C=C(/C(=C/C[C@@H](OC(C)=O)c1cccc(OCCO)c1)c1cc(C(=O)OC)ccc1OC)C(C)C | -0.367 | 1.11 | -0.0799 | 0.451 | -0.114 | -0.202 | 0.938 | 0.608 (inactive) | 0.313 | 0.0373 | 1.07 | -0.373 (inactive) | 0.114 (inactive) | -0.87 (inactive) | 1.69 | 0.251 (inactive) | 0.0347 | 0.575 | 0.666 | -0.0987 |
